Our source for the growth values is PubChem BioAssay (NCI).

Compounds without any hit were thinned out: in the full panel of roughly 83,000, 20% have a hit.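 Percent growth is the endpoint: 0 to 100 indicates growth inhibition (40 means 60% inhibition), 0 means no net growth, and negative values indicate cell death.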 Unmarked numbers belong to inactive results. Calls of active or inactive are those of the source. The calls were made as follows: active = growth percent below 10; inactive = the rest.

The test system of the assay is HL-60(TB) leukemia. Put plainly: NCI-60 one-dose screen, 48 h (100 = growth as untreated, 0 = no growth, -100 = all killed). The note with it: 10 µM unless noted.
On to `C#Cc1nc(C2=C(C)C(=N\O)/C(=N/O)C2)cs1`, for which the growth is 81.7%. For `[Cl][Ru].c1ccc(-c2cccc(-c3ccccn3)n2)nc1.c1ccc(-c2ccnc3c2ccc2c(-c4ccccc4)ccnc23)cc1`, the growth is -10.5% (active). As to `Cc1ccc(C(=O)CSc2nnc(-c3ccc(-c4ccc(Cl)cc4)nc3C)o2)cc1`, the growth is 103%. Consider `Brc1ccc2[nH]cc(-c3nn4cc(-c5nccs5)nc4s3)c2c1`, for which the growth was 59.1%. With `O=C(N/N=C/c1ccc[nH]1)c1[nH]c2ccc(Br)cc2c1-c1ccccc1` the figure was -39.1% (active); with `CCCCCc1ccc(S(=O)(=O)Nc2cccc(-c3csc(NC(=O)CCCCCN4CCN(C)CC4)n3)c2)cc1`, -41.5% (active). With `CC1=C(C)C(=O)C(Nc2ccc3c(c2)OCCO3)=C(Br)C1=O` the figure was -44.2% (active). The same measure for `CCCCN1C(=O)/C(=c2\sc3n(c2=O)C2C(NN=3)N(CC)C(=O)N2CC)c2cccc(C)c21` (stereo not given): 2.95% (active). Take `O=C(CN1CCN(c2cc(=O)[nH]c3ccc(F)cc23)CC1)N(c1ccccc1)c1ccccc1`: the growth was 106%. `CC(=O)c1ccc(NC(=O)COc2ccc(C3SCC(=O)N3c3ccc(Br)cc3)cc2)cc1` (stereo not given): the growth is 96.7%.

With `CS(=O)(=O)c1ccc(-c2nc3ccccn3c2/C=N/Nc2nc(-c3ccc(Cl)cc3)cs2)cc1`, the growth is 99.2%. With `O=S(=O)(Nc1cc(Cl)cc(Cl)c1)c1ccc(-c2cnc(C3CC3)o2)cc1` the figure was 8.29% (active).

For the compound `O=C(CCn1c[n+](CC(=O)c2ccc(F)cc2)c2ccccc21)Nc1cccc2cccnc12`, the growth was 36.7%. With `CS(=O)(=O)Nc1ccc(-c2nn(-c3ccc(S(C)(=O)=O)cc3)cc2/C=C/C(=O)c2ccc(NC(=O)CO[N+](=O)[O-])cc2)cc1` the figure was 107%; with `O=S(=O)(NCCCNc1nccc(-c2[nH]c(-c3ccccc3)nc2-c2ccc(Cl)c(O)c2)n1)c1ccc(Br)cc1`, 13.1%.

Take `O=S(=O)(NCCNc1nccc(-n2cnc3ccccc32)n1)c1ccc(C(F)(F)F)cc1`: the growth is 73.8%. With `C[C@@H]1CN(c2ccc3ncc(C#Cc4cncc(C(=O)Nc5ccc(CN6CCN(C)CC6)c(C(F)(F)F)c5)c4)n3n2)C[C@H](C)O1` the figure was -30.7% (active). The same measure for `CCOc1ccc2nc(NC(=O)c3ccc(C(F)(F)F)cc3)sc2c1`: 93.9%.

As to `COc1c(N2CC3CCCNC3C2)c(F)cc2c(=O)c(C(=O)N/N=C/c3c[nH]c4ccccc34)cn(C3CC3)c12` (stereo not given), the growth is 94.4%. With `NC(=O)c1c(NC(=O)c2cccc(OC(F)(F)F)c2)sc2c1CCC(=O)C2` the figure was 60%. The same measure for `CCNC(=O)N1CCc2cc(OC)c(OCCc3ccc(OC)cc3)cc2C1c1ccc(Cl)cc1C` (stereo not given): 12.2%; for `O=c1/c(=C\c2ccc(-c3ccccc3)o2)sc2nc(-c3ccccc3)nn12`: 107%; for `C#C[C@]1(O)CC[C@H]2[C@@H]3CC=C4c5sc(Nc6cc(Cl)ccc6OC)nc5CC[C@]4(C)[C@H]3CC[C@@]21C`: 5.48% (active). On to `COc1c(N2CC3CCCNC3C2)c(F)cc2c(=O)c(C(=O)N/N=C/c3ccc(Br)cc3)cn(C3CC3)c12` (stereo not given), for which the growth was 84%. With `Nc1c(C(=O)c2ccccc2)sc2nc(-c3cnccn3)cc(-c3cccs3)c12` the figure was 108%; with `CCN(CC)c1ccc2c(c1)Oc1nc(N)c(C#N)c(N)c1C2Sc1ccc(C)cc1` (stereo not given), -24.4% (active); with `Cc1ccc(NC(=O)c2ccc(CN3CCOCC3)c(C(F)(F)F)c2)cc1Oc1ccc(-c2[nH]nc3ncnc(N)c23)cc1`, 80.9%. With `CCCn1cnc2c(c1=N)C(c1ccc(F)cc1)c1sc3c(C)cccc3c1O2` (stereo not given) the figure was -30.2% (active); with `O=c1[nH]c(CCl)nc2c1cnn2-c1ccccc1`, 109%; with `CCOC(=O)c1c(Nc2ccccc2)nn2c(N)c(C#N)c(-c3ccccc3)nc12`, 70.9%. Turning to `CCOC(=O)C(=O)/C(=C\c1ccc(Cl)cc1)C(=O)N1C(=S)NC(=O)C1CC(C)C` (stereo not given), the growth was 111%. Take `COc1cc(/C=C/C(=O)c2cc(OC)c(OC)c(OC)c2)ccc1OCc1ccccc1`: the growth was -9.27% (active). The same measure for `CCCn1cnc2c(c1=N)C(c1ccc(OC)cc1)c1sc3c(CC)cccc3c1O2` (stereo not given): -12.9% (active); for `CN1C(=S)N(C)C2C1NN=C1SC(c3ccccc3)=CC(=O)N12` (stereo not given): 80.7%. Regarding `Oc1ccc(CSc2nnc(-c3ccc(Br)cc3)o2)c2cccnc12`, the growth is 23%.
